PubChem BioAssay (NCATS)
The source made the active and inactive calls. The call rests on the fitted dose curve; in most records, active means well fitted inhibition curve with a large enough effect; inconclusive means small, poorly fitted or top-dose-only effect; inactive means no such curve, though single readings can be large or run the other way.

Assay: qHTS assay for measurement of the activity of small molecule inhibitors on Zika virus induced Caspase-3 activity in human astrocytoma cells (AID 1224859);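 further: plate controls were ZIKV-infected untreated cells for no effect and uninfected cells for full effect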
Conditions: SNB-19 ZIKV-induced caspase-3/7, luminescence, 6 h; series mostly up to 45.7 µM; activity change, negative = inhibition: at the top concentration
Outline: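 Human SNB-19 astrocytoma cells in RPMI 1640 with 10% FBS receive compound one hour ahead of Zika virus at 2 FFU/cell. After 6 h infection, caspase-3/7 activity is detected by Caspase-Glo luminescence.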

Structure (SMILES)	activity change, negative = inhibition
C[Se]C[C@H](N)C(=O)O	3.13% (inactive)
CCCN(CCC)CCc1c[nH]c2ccc(C(N)=O)cc12	-1.69% (inactive)
N#C/C(=C/c1ccc(O)c(O)c1)C(N)=S	-10.5% (inactive)
N[C@@H](Cn1ccc(=O)[nH]c1=O)C(=O)O	-1.61% (inactive)
CC(C)[C@@]1(NC(=O)[C@@H]2C[C@@H]3c4cccc5[nH]cc(c45)C[C@H]3N(C)C2)O[C@@]2(O)[C@@H]3CCCN3C(=O)[C@H](Cc3ccccc3)N2C1=O	-5.24% (inactive)
C=CCN1CC[C@]23c4c5ccc(O)c4O[C@H]2/C(=N/NC(=O)c2ccccc2)CC[C@@]3(O)[C@H]1C5	-13.9% (inactive)
C[C@@H]1O[C@H](C[N+](C)(C)C)CS1	-3.98% (inactive)
COc1cc(CC(C)N)c(OC)cc1I (stereo not drawn)	-9.81% (inactive)
COc1ccc(CNC(=O)/C=C/c2ccc3[nH]cc(CCN(C)C)c3c2)cc1	-6.59% (inactive)
C=CCN1CC[C@]23c4c5ccc(O)c4O[C@@H]2/C(=N/N=C2\CC[C@@]4(O)C6Cc7ccc(O)c8c7[C@@]4(CCN6CC=C)[C@@H]2O8)CC[C@@]3(O)C1C5	0.287% (inactive)
CCCCCCC(C)(C)c1ccc([C@@H]2C[C@H](O)CC[C@H]2CCCO)c(O)c1	20.8% (inactive)
CC(Cc1ccc(OCC(=O)O)cc1)NCC(O)c1cccc(Cl)c1 (stereo not drawn)	1.23% (inactive)
C/C(O)=C(\C#N)C(=O)Nc1cc(Br)ccc1Br	7.8% (inactive)
NC(Cc1ccc(N(CCCl)CCCl)cc1)C(=O)O (stereo not drawn)	-4.42% (inactive)
N[C@@H](CCl)C(=O)O	2.55% (inactive)
CCN1C[C@@]2(COC)C3[C@@H](OC)C4[C@@H]1C3([C@@H]1C[C@]3(O)[C@H](OC(=O)c5ccccc5)[C@@H]1[C@]4(OC(C)=O)[C@@H](O)[C@@H]3OC)[C@H](OC)C[C@H]2O	-6.74% (inactive)
COc1ccc2c(c1)[C@@]13CCCC[C@H]1[C@@H](C2)NCC3	-7.96% (inactive)
CC(C)(O)[C@@H]1C2OC(=O)[C@@H]1[C@]1(O)C[C@H]3O[C@]34C(=O)O[C@H]2[C@]14C (tested in a mixture with another compound)	-0.836% (inactive)
